PubChem BioAssay (Tox21)
Records with an inconclusive call do not appear. The source made the active and inactive calls. Calls follow the shape of the dose curve; as a rule, active = well fitted inhibition curve with a large enough effect in the signal ratio in the repeat runs (not every such curve was filed as active); inconclusive = weak or mixed curves, or effect the other way; inactive = no such curve, though single readings can be large or run the other way; the % refers to the signal ratio.

The compounds below were run against Bile acid receptor (Homo sapiens) (UniProt Q96RI1) (assay: qHTS assay to identify small molecule antagonists of the farnesoid-X-receptor (FXR) signaling pathway (AID 743217)). Conditions: HEK293T FXR-UAS-bla, beta-lactamase ratio, CDCA-stimulated, 16 h; series mostly up to 62.6 µM.
Description: U.S. Tox21 Program National Center for Advancing Translational Sciences [NCATS] NIH Chemical Genomics Center [NCGC] U.S. Environmental Protection Agency [EPA] National Institutes of Environmental Health Sciences [NIEHS] National Toxicology Program [NTP] U.S. Food and Drug Administration [FDA] Tox21 Assay Overview: The farnesoid-X-receptor (FXR), a nuclear hormone receptor, is highly expressed in liver, intestine, kidney and adrenal cortex. Natural ligands of FXR are the bile acids (Cholic acid, Chenodeoxy cholic acid etc). FXR is an important regulator of diverse metabolic pathways, including the bile acid homeostasis, lipid and glucose metabolisms. FXR regulates the expression of target genes by binding either as a monomer or as a heterodimer with the retinoid X receptor (RXR). Numerous studies have reported that FXR exerts protective function during cholestasis, diabetes, liver regeneration, and cancer. To identify compounds that inhibit FXR signaling, GeneBLAzer FXR-UAS-bla HEK 293T cell line (Invitrogen, Carlsbad, CA) containing a beta-lactamase reporter gene under the control of a UAS response element was used to screen the Tox21 10K compound library.
Tox21 Assay Protocol Summary: FXR-bla cells were dispensed at 5000 cells/5uL/well in 1536-well black wall/clear bottom plates using a Multidrop Combi (Thermo Fisher Scientific, Waltham, MA) dispenser. After the assay plates were incubated at 37C and 5% CO2 for 5 h, 23 nL of compounds dissolved in DMSO, positive controls or DMSO only was transferred to the assay plate by a Pintool station (Kalypsys, San Diego, CA), followed by addition of 1 uL Chenodeoxycholic acid (50 uM, final concentration in the wells). The assay plates were incubated at 37C for 16 h. After 1 uL of LiveBLAzerTM B/G FRET substrate was added using a Bioraptr Flying Reagent Dispenser (FRD) workstation (Beckman Coulter, Indianapolis, IN), the plates were incubated at room temperature for 2 h, and fluorescence intensity was measured by an Envision plate reader (PerkinElmer, Shelton, CT).

Chain of Bile acid receptor (Homo sapiens) (Q96RI1 whole entry, looked up): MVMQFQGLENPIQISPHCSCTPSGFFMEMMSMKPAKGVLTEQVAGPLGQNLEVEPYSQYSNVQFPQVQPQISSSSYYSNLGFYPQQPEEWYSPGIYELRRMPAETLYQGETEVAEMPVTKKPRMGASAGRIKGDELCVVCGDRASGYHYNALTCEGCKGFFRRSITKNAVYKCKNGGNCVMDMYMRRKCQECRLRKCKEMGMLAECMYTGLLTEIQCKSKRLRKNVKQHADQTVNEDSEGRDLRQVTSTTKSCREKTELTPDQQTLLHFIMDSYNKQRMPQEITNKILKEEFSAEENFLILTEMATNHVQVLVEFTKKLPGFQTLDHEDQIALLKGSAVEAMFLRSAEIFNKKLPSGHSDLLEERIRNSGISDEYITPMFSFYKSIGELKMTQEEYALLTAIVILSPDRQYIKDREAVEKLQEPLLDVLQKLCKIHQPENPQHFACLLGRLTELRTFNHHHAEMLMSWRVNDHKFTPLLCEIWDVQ

Compound | outcome
CC1(C)S[C@@H]2[C@H](NC(=O)C(C(=O)O)c3ccccc3)C(=O)N2[C@H]1C(=O)O (stereo not given in full) | inactive
CCC(=O)c1ccc2c(c1)N(CCCN(C)C)c1ccccc1S2 | inactive
O=C(C(Cl)Cl)N1CCOC12CCCCC2 | inactive
CC(C)c1ccccc1 | inactive
CN1CCN(C2=Nc3cc(F)ccc3Cc3ccccc32)CC1 | inactive
CCN(CC)C(=O)N(CC)CC | inactive
CC(=O)N[C@@H](CC(C)C)C(=O)O | inactive
COc1nc(C)nc(NC(=O)NS(=O)(=O)c2ccccc2OCCCl)n1 | inactive
C=CCc1cc(OC)c(O)c(C(=O)NCCO)c1 | inactive
CCCCCCCCCC/C=C/C#N | inactive
CC(=O)Nc1ccc(C)c(Cl)c1 | inactive
CN1[C@@H]2CC[C@H]1CC(OC(=O)c1c[nH]c3ccccc13)C2 (stereo not given in full) | inactive
C1CCOC1 | inactive
O=Cc1ccc(O)c(O)c1O | inactive
CS(=O)(=O)c1ccc([C@@H](O)[C@@H](CF)NC(=O)C(Cl)Cl)cc1 | inactive
Cc1ccc([N+](=O)[O-])cc1Cl | inactive
CCCC(CCC)(C(=O)OCC)C(=O)OCC | inactive
CCCCCCC | inactive
NC(=O)Cc1cccc(C(=O)c2ccccc2)c1N | inactive
CCCCCCCCc1ccc(S(=O)(=O)O)cc1 | inactive

Compound | outcome
OCCN(CCO)c1ccccc1 | inactive
CC(C)O | inactive
C=CCCC=C | inactive
CN1CCN(N)CC1 | inactive
COC(=O)/C=C(/C)N | inactive
COC(=O)C(C)O (stereo not given) | inactive
CN1C(=O)CC(c2ccccc2)C1=O (stereo not given) | inactive
CC(=O)N(CC(O)CN(C(C)=O)c1c(I)c(C(=O)NCC(O)CO)c(I)c(C(=O)NCC(O)CO)c1I)c1c(I)c(C(=O)NCC(O)CO)c(I)c(C(=O)NCC(O)CO)c1I (stereo not given) | inactive
COc1cc(C)ccc1C(C)C | inactive
ClC(Cl)Cl | inactive
COC(=O)c1ccc(OC)cc1 | inactive
Cc1cc2nc(N)sc2cc1C | inactive
CCN(CCCc1ccccc1)CCCc1ccccc1 | inactive
CC(C)C(=O)OCC(C)(C)C(O)C(C)C (stereo not given) | inactive
CC(=O)OC1C2(C)CCC(C2)C1(C)C (stereo not given) | inactive
CCCCCCCCOC(=O)CCCCCCCCC(=O)OCCCCCCCC | inactive
OCc1ccccc1O | inactive
CC1(C)C(=O)N(Cl)C(=O)N1Br | inactive
CCC(=O)Nc1ccc(O)cc1 | inactive
CCC1(C)NC(=O)NC1=O (stereo not given) | inactive
